ATXN viability – reduces viability in counter-screen for ATXN expression inhibitors; S2 cells (HEK-293 line with an ATXN2-luciferase reporter) viability, CellTiter-Fluor protease fluorescence, 24 h; Potency, µM (highest dose often 56.7 µM), actives largely listed as cytotoxic; 400,000 tested, 0.49% active; AID 651635; also: nearly all actives have a fitted effect of over 40% in size
ATXN2 expr inh – ATXN2 expression inhibition | HEK-293 ATXN2-luciferase reporter, luminescence, 24 h | 360,000 tested, 0.72% active | Potency, µM (highest dose often 57 µM), inactives show top-dose activity change, negative = inhibition, usual class: inhibitors | AID 1745845; also: % is scaled to controls: 0 for no effect and ±100 for the full control effect; nearly all actives have a fitted effect of over 55% in size
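qHTS (up to 57 uM final) was run with 24 h compound exposure of reporter cells at 37 °C. Each well was multiplexed: SteadyGlo luminescence measured ATXN2-luciferase expression after a fluorogenic Gly-Phe-AFC viability readout (25 uM final).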
TGFb inhibitor – inhibitors of TGF-b signaling | 410,000 tested, 1.2% active | Potency, µM (highest dose often 46.1 µM), for inactives: at the top dose activity, negative = inhibition, actives largely listed as inhibitors | HepG2 CAGA-GFP TGF-b/SMAD3 reporter, GFP fluorescence, 18 h; TGF-beta stimulated, 500 pg/mL final; also: % is scaled to controls: 0 for no effect and ±100 for the full control effect; nearly all actives have a fitted effect of over 65% in size
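Inhibition of TGF-beta-driven CAGA-GFP reporter expression in HEPG2 cells is measured by cellular GFP fluorescence after 18 h stimulation with 500 pg/mL recombinant TGF-beta in 1% FBS medium at 37 degrees C.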
HepG2 viability – kills HepG2 cells in TGF-b inhibitor counter-screen. HepG2 CAGA-GFP viability, ATP luminescence, 18 h. Potency, µM (series often up to 46.1 µM), for the others: top-dose activity change, negative = cytotoxicity, actives largely listed as cytotoxic. 410,000 tested, 0.76% active. AID 588856
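CellTiter-Glo luminescence gave cytotoxicity after 18 hours at 37 degrees C. The cells were HepG2 CAGA-GFP in 1% FBS DMEM, stimulated with 500 pg/mL TGF-beta after compound addition. %Activity was normalised to no-cell wells (complete cell-killing) and DMSO (no toxicity), and curves were fitted and classified.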
Active calls of the source: *; i = inactive; ? = inconclusive; / = no result shown; ! = not active in a repeat; [ ] = another dose, or the depositor's remark. The list is not random: actives were taken first. Their share in the collection is about 2.3%. Calls follow the shape of the dose curve; as a rule, active = well fitted curve in the direction sought with a large enough effect; inconclusive = small, poorly fitted or top-dose-only effect, or another doubt; inactive = no such curve, though single readings can be large; an effect the other way counts as inactive or inconclusive. Potency is read from the fitted curve at half-maximal effect.

SMILES | ATXN viability | ATXN2 expr inh | TGFb inhibitor | HepG2 viability
CCOc1ccc(N2CC(c3nc4ccccc4n3CCOc3ccccc3)CC2=O)cc1 (centres undefined) | ? | ? | 15.8µM* | -23.8%
Cc1cc(Cl)cc(C)c1OCCOCCNCc1ccccc1 | ? | / | ? | 14.1µM*
C/C(Cn1nnc([N+](=O)[O-])n1)=N\NC(=O)c1ccccc1 | ? | -15.3% | 11.2µM* | -48.6%
CC[C@H](C)[C@H]1O[C@]2(CC[C@@H]1C)C[C@@H]1C[C@@H](CC=C(C)[C@@H](O[C@H]3C[C@H](OC)[C@@H](O[C@H]4C[C@H](OC)[C@@H](O)[C@H](C)O4)[C@H](C)O3)[C@@H](C)C=CC=C3CO[C@@H]4[C@H](O)C(C)=C[C@@H](C(=O)O1)[C@]34O)O2 | 3.55µM* | 3.55µM* | 3.16µM* | 3.55µM*
CON=C1C[C@]2(C[C@@H]3C[C@@H](C/C=C(\C)C[C@@H](C)/C=C/C=C4\CO[C@@H]5[C@H](O)C(C)=C[C@@H](C(=O)O3)[C@]45O)O2)O[C@H](/C(C)=C/C(C)C)[C@H]1C | 15.8µM* | / | / | /
Cc1ccc(C(=O)N/C(=C/c2ccc(-c3cc(C(F)(F)F)ccc3Cl)o2)C(=O)NCc2cccnc2)cc1 | i | -29.1% | 12.6µM* | -0.2%
CSC1=C(C#N)C(c2ccc(Cl)cc2)C2=C(CC(C)(C)CC2=O)N1 (centres undefined) | ? | -20.9% | 11.2µM* | 4.4%
COc1cc(=O)n2c(c1C(=O)NCc1ccc3c(c1)OCO3)CCN(C(=O)c1ccc(C)cc1)CC2 | i | / | / | /
O=c1c2cn[nH]c2nc(SCc2c(F)cccc2F)n1-c1ccc(Cl)cc1 | i | -13.3% | 15.8µM*! | -106.4%
O=[N+]([O-])c1ccc(-c2cc3ccccc3[nH]2)cc1 | / | / | -3.6% | -16.1%
Cc1nc(N2CCc3ccccc3C2)[nH]c(=O)c1Cc1ccccc1 | i | 8.3% | 13.2% | 5.4%
COc1ccc(-n2c(SCc3ccccn3)nc3c(c2=O)SCC3)cc1OC | i | 1.1% | -7.5% | 20µM*
COc1cc2ccccc2cc1C(=O)Nc1ccc(N2CCN(C(=O)C(C)C)CC2)cc1 | ? | / | 15.0% | -7.1%
O=C(CN1C(=O)c2ccccc2S1(=O)=O)Nc1cc(S(=O)(=O)N2CCOCC2)ccc1N1CCOCC1 | / | / | 18.2% | 5.8%
CCCCCCNC(=O)CC(c1ccccc1)c1cc(Br)ccc1O (centres undefined) | i | ? | 12.6µM* | 12.6µM*
COc1cc(OC)c(OC)cc1/C=c1\[nH]c(=O)/c(=C/c2cc(OC)c(OC)cc2OC)[nH]c1=O | / | / | ? | -23.7%
COc1cc(/C=N/NC(=O)c2cccc(NC(=O)c3ccccc3C)c2)ccc1O | i | 0.1% | 0.6% | -13.7%
CC(C)(C)c1ccc(C(=O)C[n+]2ccccc2Cl)cc1 | / | / | -9.6% | -0.6%
Cc1nc2ccccc2nc1/C=C/c1ccc(N(C)C)cc1 | / | / | -13.5% | -84.6%
O=C(CN(c1cccc(C(F)(F)F)c1)S(=O)(=O)c1ccc(Cl)c([N+](=O)[O-])c1)NCc1ccc(F)cc1 | 31.6µM* | ? | ? | -47.2%
CC(C)CN(CC(C)C)CC(O)COc1ccccc1Br (centres undefined) | i | -28.1% | 11.2µM* | 11.2µM*
COc1ccc(-c2cc(C3C4C=CCCC4(C)C(=O)N3Cc3ccccc3)ccc2F)cc1 (centres undefined) | / | / | 11.2µM* | -7.9%
COc1ccc(CN2CCC3(CC2)c2ccccc2[C@@H](NC(=O)c2ccco2)[C@@H]3OC)c(O)c1 | i | / | / | /
CC(C)(C)CC(C)(C)c1ccc(O)c(CN2CCN(CCC#N)CC2)c1 | i | -1.1% | 0.0% | -51.2%
CN(Cc1cccc(F)c1)C(=O)c1ccc(NS(=O)(=O)c2ccc3[nH]c(=O)[nH]c3c2)cc1 | i | -15.1% | -15.9% | 0.282µM*
SMILES | ATXN viability | ATXN2 expr inh | TGFb inhibitor | HepG2 viability
Oc1cc(OCc2ccccc2)ccc1-c1[nH]ncc1-c1ccccc1 | ? | ? | ? | 20µM*
C/C(=N\NC(=O)C1CCCN(S(=O)(=O)c2ccccc2)C1)c1ccccn1 (centres undefined) | ? | 8.91µM* | -26.6% | -32.4%
COCCNc1nc(NCc2ccc(NC(C)=O)cc2)c2sc(-c3ccccc3)cc2n1 | / | 22.4µM* | ? | -105.1%
CCOC(=O)c1cc(C)n(CC2CCC(C(=O)Nc3ccc(Cl)cc3)CC2)c1C (centres undefined) | / | / | 8.91µM* | -24.9%
CCc1ccc(O)c(CNCCNCc2cc(CC)ccc2O)c1 | ? | ? | ? | 15.8µM*
COC(=O)C1CCN(Cc2ccc3c(c2)CN(C(=O)C2Cc4ccccc4O2)CCO3)CC1 (centres undefined) | i | / | / | /
COc1ccc(C(C(=O)NCCC(C)C)N(CCO)C(=O)c2snc(C(N)=O)c2N)cc1 (centres undefined) | i | 0.0% | -6.5% | -16.0%
CCS(=O)(=O)N1CC(CC#N)(n2cc(-c3ncnc4[nH]ccc34)cn2)C1 | / | 14.5% | / | /
CC1(c2nnc(-c3cccc(Cl)c3)o2)CC(c2cccc(Cl)c2)=NO1 (centres undefined) | i | 2.0% | -25.5% | -19.3%
Cn1nc(C(=O)Oc2cc(=O)n(C)c3ccccc23)c2ccccc2c1=O | 0.224µM* | / | -2.5% | -3.6%
COc1ccc(C(c2c(C)[nH]n(-c3ccccc3)c2=O)c2c(C)[nH]n(-c3ccccc3)c2=O)cc1OC | ? | 13.0% | -20.0% | -34.1%
Cn1cc(CN2CCC(C(=O)NC(c3ccc(-c4ccccc4)cc3)c3cnccn3)CC2)c2ccccc21 (centres undefined) | 20µM* | -23.4% | ? | 11.2µM*
O=C(c1cnn(-c2nccc(-c3ccccc3C(F)(F)F)n2)c1C1CC1)N1CCN(CCO)CC1 | i | / | / | /
CCN(c1ccccc1)S(=O)(=O)c1ccc(C(=O)Nc2cccc(NC(C)=O)c2)cc1 | ? | 5.9% | -11.2% | -19.6%
CCOc1ccc(S(=O)(=O)NCC(c2ccco2)S(=O)(=O)c2ccc(C)cc2)cc1 (centres undefined) | / | / | ? | 2.5%
Cc1cc(N/N=C2/CCCc3ccccc32)nc2ccccc12 | ? | -2.6% | 15.8µM* | 11.2µM*
CCOc1cccc(N)c1 | i | 9.5% | -2.2% | -0.8%
COCC(=O)Nc1cc(C(=O)N2CCCCC2c2nccs2)c2c(c1)nc(-c1ccncc1)n2C (centres undefined) | i | / | / | /
O=C(/C=C/c1ccccc1)Oc1cccc2cccnc12 | i | / | 3.98µM* | 3.98µM*
Cc1nc(Nc2n[nH]c3c2CN(C(=O)N[C@H](CN(C)C)c2ccccc2)C3(C)C)c2sccc2n1 | / | 17.2µM* | / | /
O=C(N/N=C/c1cc(Br)ccc1O)C(=O)Nc1ccccc1OC(F)(F)C(F)F | i | 3.16µM* | ? | -35.0%
CC(C)N(CC[C@H](c1ccccc1)c1cc(CO)ccc1O)C(C)C | / | -7.5% | / | /
CCCCCCCCN1C(=O)[C@H](CC(=O)NCCCC)C[C@@]2(C(=O)OC)CCCCC=C12 | 28.2µM* | -14.6% | / | /
CC(C)CN1CCC(C(=O)NC(c2ccc(F)cc2)c2ccc3ccccc3n2)CC1 (centres undefined) | ? | 7.2% | -32.4% | -29.0%
CCC(=O)NC(c1ccc(C)cc1)c1cc(Cl)c2cccnc2c1O (centres undefined) | ? | ? | ? | 2.1%
SMILES | ATXN viability | ATXN2 expr inh | TGFb inhibitor | HepG2 viability
CNC(=O)c1nnsc1S(=O)(=O)c1ccc(Cl)cc1 | ? | ? | 11.2µM* | 17.8µM*
Cn1c(SCc2ccc(C(C)(C)C)cc2)nnc1C1COc2ccccc2O1 (centres undefined) | i | ? | 22.4µM* | -2.4%
CCC1(C2CCN(C(=O)c3ccccc3Cl)CC2)NC(=O)N(CCc2scnc2C)C1=O (centres undefined) | i | / | / | /
CN(C)c1ccc(C(C[N+](=O)[O-])c2c(N)n(C)c(=O)n(C)c2=O)c(F)c1C#N (centres undefined) | / | / | ? | 11.2µM*
C(=C\c1nccc2ccccc12)/c1ccc(N2CCOCC2)cc1 | / | / | -14.4% | -21.1%
COCc1c(C(=O)NC2CCOC(C)(C)C2)cnn1-c1nccc(-c2cccs2)n1 (centres undefined) | i | / | / | /
CCN1CCN(c2ccc(NC(=O)c3ccc(Br)o3)cc2)CC1 | i | -4.8% | 5.1% | -13.3%
CC(=O)N(c1onc(C)c1C)S(=O)(=O)c1ccc(N)cc1 | i | -3.4% | / | /
